Compounds with a hit are over-represented: about 8.7% of the library has one in this group of screens.
HP1b binding inh: HP1-beta chromodomain-methylated histone interaction inhibition. P83916. AlphaScreen HP1-beta / biotin-H3K9me3 peptide binding. Potency, µM (doses to about 114 µM), usual class: inhibitors. 390,000 tested, 0.56% active. AID 540317; note: nearly all actives have a fitted effect of over 70% in size
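Compound inhibition of the preformed complex between 50 nM HP1-beta and 50 nM biotinylated H3K9me3 peptide was read by AlphaScreen. Buffer was PBS pH 7.4 with 0.01% Tween-20. Incubations ran 30 min at room temperature, with 10 ug/mL donor/acceptor beads.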
Sfp inh: blocks B. subtilis Sfp PPTase activity. Q9F4F7. Biochemical Sfp PPTase activity, qHTS. Potency, µM, usual class: inhibitors. 310,000 tested, 3.5% active;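 note: the enzyme is Sfp with the accession as filed and its product quenches rhodamine fluorescence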
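Fluorescence-quenching assay: 15 nM Sfp-PPTase preincubated 15 min at room temperature with compound, then 5 uM rhodamine-CoA and 12.5 uM BHQ-2-labelled YbbR peptide added. Fluorescence (ex 525/em 598 nm) read at start and after 30 min; difference gives rate.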
JMJD2A Tudor inh: inhibitors of human JMJD2A Tudor domain; AlphaScreen JMJD2A-Tudor / H3K4me3 peptide binding; 390,000 tested, 4.4% active; Potency, µM (series often up to 114 µM), hits mostly inhibitors; note: nearly all actives have a fitted effect of over 50% in size
Target sequence (O75164 whole entry, looked up, the tested form may be a part): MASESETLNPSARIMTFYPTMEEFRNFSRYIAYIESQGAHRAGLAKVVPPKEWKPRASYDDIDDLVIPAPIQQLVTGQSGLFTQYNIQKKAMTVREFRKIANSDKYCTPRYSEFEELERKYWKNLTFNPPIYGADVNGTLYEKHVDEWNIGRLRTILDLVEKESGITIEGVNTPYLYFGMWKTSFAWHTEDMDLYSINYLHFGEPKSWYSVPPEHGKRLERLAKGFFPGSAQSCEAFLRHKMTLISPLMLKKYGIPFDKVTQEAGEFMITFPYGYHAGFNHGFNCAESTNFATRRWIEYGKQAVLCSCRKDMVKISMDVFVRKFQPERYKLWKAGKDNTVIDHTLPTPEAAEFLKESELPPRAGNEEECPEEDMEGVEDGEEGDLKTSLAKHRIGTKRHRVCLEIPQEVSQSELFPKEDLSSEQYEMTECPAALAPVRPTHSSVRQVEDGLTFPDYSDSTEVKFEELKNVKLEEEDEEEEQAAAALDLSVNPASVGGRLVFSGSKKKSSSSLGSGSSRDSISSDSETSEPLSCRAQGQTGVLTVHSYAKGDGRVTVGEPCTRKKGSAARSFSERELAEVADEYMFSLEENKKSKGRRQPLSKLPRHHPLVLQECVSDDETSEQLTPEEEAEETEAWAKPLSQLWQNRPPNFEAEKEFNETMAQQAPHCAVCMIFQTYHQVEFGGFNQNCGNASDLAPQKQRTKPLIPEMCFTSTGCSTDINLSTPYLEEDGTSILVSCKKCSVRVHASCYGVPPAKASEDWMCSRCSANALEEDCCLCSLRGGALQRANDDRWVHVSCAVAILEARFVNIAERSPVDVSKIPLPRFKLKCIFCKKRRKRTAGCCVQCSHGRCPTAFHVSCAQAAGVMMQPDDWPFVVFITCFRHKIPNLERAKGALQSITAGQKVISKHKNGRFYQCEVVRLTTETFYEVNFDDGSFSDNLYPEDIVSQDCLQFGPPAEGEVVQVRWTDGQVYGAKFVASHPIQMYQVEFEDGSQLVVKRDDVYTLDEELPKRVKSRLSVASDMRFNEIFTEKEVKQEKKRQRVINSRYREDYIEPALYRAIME
ALOX12 inh: ALOX12 (human) lipoxygenase inhibition; P18054; purified 12hLO, xylenol orange hydroperoxide absorbance; Potency, µM (top dose mostly 108 µM), usual class: inhibitors; 580,000 tested, 1.1% active; AID 1671190
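Hydroperoxide product was detected by ferrous iron/xylenol orange as the 573 to 405 nm absorbance ratio. Arachidonic acid at 40 uM (final) was turned over for 30 min at room temperature by 150 nM human 12hLO, pH 7.0 Hepes buffer, after 15 min compound preincubation.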
G9a inh: blocks human histone lysine methyltransferase G9a; Q96KQ7; G9a H3K9 monomethylation, AlphaScreen, 2 h; Potency, µM (top dose mostly 102 µM), most hits filed as inhibitors; 350,000 tested, 8.8% active; note: nearly all actives have a fitted effect of over 75% in size
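Chemiluminescent proximity detection of H3K9 monomethylation, read after 10 min bead incubation in the dark. Reaction: 20 nM G9a, 500 nM biotin-H3K9 peptide, 20 uM SAM cofactor, 2 h, room temperature, following 15 min enzyme-compound preincubation.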
BAZ2B inh: blocks human BAZ2B. Q9UIF8. AlphaScreen BAZ2B-H3K14Ac peptide displacement. Potency, µM (highest dose often 114 µM), hits mostly inhibitors. 360,000 tested, 4.4% active. AID 504333; note: nearly all actives have a fitted effect of over 60% in size
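AlphaScreen displacement: compounds (up to 110uM) incubated 30 min at room temperature with a preformed 50 nM BAZ2B/50 nM biotinylated H3K14Ac peptide complex in PBS pH 7.4 with Tween-20. Donor and acceptor beads at 10 ug/mL final added, 20 min light-protected before reading.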
A number is an active result; n = inactive; u = inconclusive; x = no result shown; ! = not active in a repeat; [ ] = remark or other dose. Calls come from the whole dose curve; as a rule, active = well fitted curve in the direction sought with a large enough effect; inconclusive = small, poorly fitted or top-dose-only effect, or another doubt; inactive = no such curve, though single readings can be large; an effect the other way counts as inactive or inconclusive.

SMILES | HP1b binding inh | Sfp inh | JMJD2A Tudor inh | ALOX12 inh | G9a inh | BAZ2B inh
CCN1CCN(c2ccc(Cl)nn2)C(=O)C1 | x | x | x | n | x | x
C[Se]C[C@@H](N)C(=O)O | n | x | 20µM | u | 3.98µM | u
CCCn1ncc(C(=O)N[C@H]2COC[C@H]2Cc2cc(C)no2)c1C | x | x | x | n | x | x
O=c1[nH]c(=O)n(Cc2ccco2)c(O)c1/C=N/N1CCCCC1 | n | n | n | u | 20µM | n
CCOC(=O)c1c(/N=C/c2c(O)n(-c3cccc(C)c3)c(=O)[nH]c2=O)sc2c1CCCC2 | n | u | n | n | u | n
C#CCN(C)C[C@H]1CN2CC[C@H]1C[C@@H]2CNS(=O)(=O)c1ccc(C)cc1 | x | x | x | n | x | x
Nc1c(C(=O)NCc2ccco2)c2nc3ccccc3nc2n1CCN1CCOCC1 | n | u | n | n | 50µM | n
CCc1nnc(NS(=O)(=O)c2ccc(N=Cc3c(O)n(-c4ccc(Cl)cc4)c(=O)[nH]c3=O)cc2)s1 | n | n | 35µM | u | u | n
O=C(O)c1cc(O)c(O)c(O)c1 | x | 8.9µM! | x | u | 2µM | x
O=C1/C(=C\c2cc3c(cc2Br)OCO3)N2CCC1CC2 | n | u | n | x | 45µM | n
CCc1ccc(-n2c(O)c(/C=N/N3CCCCC3c3cccnc3)c(=O)[nH]c2=O)cc1 (stereo not given) | n | n | n | n | n | n
Cc1cccnc1NC1=NCC(C)S1 (stereo not given) | n | n | n[11.4 µM] | n | 3.98µM | n
CCCN(CCC)[C@@H]1CCc2c(F)ccc(O)c2C1 | x | x | x | x | 50.1µM | x
O=C(N/N=C/c1c(O)n(CCc2ccc(F)cc2)c(=O)[nH]c1=O)c1ccccc1 | n | n | u | n | n | n
CNCC/C=C\c1cccnc1 | x | n | x | 25.1µM | x | x
O=C1/C(=C/c2ccc3c(c2)OCO3)N2CCC1CC2 | n | n | n | n | n | n
S=C=Nc1cccc(C2(N3CCCCC3)CCCCC2)c1 | n | n | n | n | 14.1µM | n
CC1CCN(C(=O)c2ncn(C)c2C(=O)N2CCC(C)CC2)CC1 | n | x | 22.4µM | u | x | x
CCn1c(O)c(/C=N/NC(=O)c2ccccc2)c(=O)[nH]c1=S | n | n | 56.2µM | n | n | 39.8µM
CCOC(=O)c1c(-n2c(C)cc(C=C3C(=O)NC(=S)NC3=O)c2C)sc2c1CCCC2 | n | 18µM | u | x | u | u
COc1ccccc1[N+](=O)[O-] | n | x | n | n | n[0.501 µM] | n
CCCCCCCCCCCCOCCOCCOCCOCCOCCOCCOCCOCCOCCO | x | 70.8µM | x | x | n[12.7 µM] | x
CN(Cc1ccccc1)C(=C(Cl)Cl)/C(=C1/NCCN1Cc1ccc(Cl)nc1)[N+](=O)[O-] | n | n | n | n | 50.1µM | n
C#CCOc1cccc(C2SCC(=O)Nc3c2c(C)nn3-c2ncnc3nc[nH]c23)c1 (stereo not given) | x | x | x | n | x | x
COC[C@H]1C[C@@H](NCc2cn(C)c3ccccc23)[C@H](O)[C@@H]1O | x | x | x | n | x | x
SMILES | HP1b binding inh | Sfp inh | JMJD2A Tudor inh | ALOX12 inh | G9a inh | BAZ2B inh
C/C1=C\[C@@H](C)C/C=C/[C@H]2[C@@H]3O[C@]3(C)[C@@H](C)[C@H]3[C@H](Cc4c[nH]c5ccccc45)NC(=O)[C@]32C(=O)/C=C/C(=O)[C@@H]1O | n | 12.6µM | n | x | n | u
O=C(O)CN1CCC[C@]2(C(=O)O)CN(Cc3ccncc3)CC[C@@H]12 | x | x | x | n | x | x
O=c1[nH]c(=O)n(Cc2ccco2)c(O)c1C=NC1CC1 | n | n | n | n | n | n
COc1ccc(C(=O)O)cc1OC | n | n | n | n | n[2.33 µM] | x
O=S(=O)(NC[C@H]1C[C@@H]2CCN1C[C@@H]2CN1CCN(c2ncccn2)CC1)c1ccccc1 | x | x | x | n | x | x
Clc1ccc(CNCCc2ccc3c(c2)OCO3)cc1 | n | u | 25.1µM | 4.47µM | 79.4µM | 44.7µM
COc1ccc(N2C(=O)NC(=O)/C(=C/c3ccc([N+](=O)[O-])s3)C2=O)cc1 | u | 25µM | 56µM | n | 8.9µM | 40µM
CCN(CC)c1ccc(N=Cc2c(O)n(-c3ccccc3)c(=O)[nH]c2=O)cc1 | n | 50µM | n | u | u | u
CCN(CC)C(=O)c1c(C)[nH]c(=S)c(C#N)c1-c1ccco1 | n | 1µM | 7.9µM | u | 3.2µM | n
O=c1[nH]c(=S)[nH]c(O)c1CN1CCCCC1 | n | n | n | n | u | n

Screening results deposited in PubChem by National Center for Advancing Translational Sciences (NCATS).
